Experiment [1] can be described thus: ATG_TAL_CIS: Attagene CIS-FACTORIAL HepG2 Assay for human TAL Basal Promoter (AID 2282966; active means hit-call score of the fitted dose curve at least 0.9, where 1 is the maximum; inactive means score below 0.9;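 further: background control endpoint measuring basal TAL promoter reporter mRNA not a specific factor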). Conditions: HepG2 Attagene cis-factorial TAL promoter reporter; actives raise or lower the signal. The method, boiled down:
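Basal-promoter background-control endpoint from a multiplexed HepG2 reporter panel. Cells were exposed 24 h, then reporter mRNA was read by RT-PCR/CE fluorescence and fitted in both directions relative to DMSO.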

A short description of experiment [2]: ATG_TGFb_CIS: Attagene CIS-FACTORIAL HepG2 Assay for human Transforming Growth Factor (TGF) (AID 2282967; active means hit-call score of the fitted dose curve at least 0.9, where 1 is the maximum; inactive means score below 0.9). Conditions: HepG2 Attagene CIS TGFb reporter, mRNA transcription; actives raise or lower the signal. In outline: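 HepG2 cells transiently transfected with cis-promoter-driven multiplexed reporter units; 24 h compound exposure. Reporter mRNA measured by RT-PCR, 6-FAM labeling, HpaI digestion and capillary electrophoresis; bidirectional fit versus DMSO baseline.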

Experiment [3] can be described thus: ATG_VDRE_CIS: Attagene CIS-FACTORIAL HepG2 Assay for human Vitamin D Receptor Element (VDRE) (AID 2282968; active means hit-call score of the fitted dose curve at least 0.9, where 1 is the maximum; inactive means score below 0.9). Conditions: HepG2 VDRE cis-reporter transcription, actives raise or lower the signal. In outline: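 Compounds were applied for 24 h to HepG2 cells transfected with promoter-regulated reporter units. Total RNA was reverse-transcribed, and reporter amplicons were fluorescently labelled and sized by capillary electrophoresis.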

Experiment [4] concerns the target Estrogen receptor (Homo sapiens) (UniProt P03372). Nature of the experiment: ATG_ERa_TRANS: Attagene TRANS-FACTORIAL HepG2 Assay for human Estrogen Receptor alpha (ERa) (AID 2282970). Particulars: HepG2 Attagene TRANS ERa GAL4 reporter, mRNA. In outline:
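Gal4-fusion ERa transactivation, measured as reporter transcript level in transiently transfected HepG2 cells. Exposure 24 h; RT-PCR plus capillary electrophoresis with fluorescence detection.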

For experiment [5], the target named is X-box-binding protein 1 (Homo sapiens) (UniProt P17861). Put plainly: ATG_Xbp1_CIS: Attagene CIS-FACTORIAL HepG2 Assay for human X-box Binding Protein 1 (XBP1) (AID 2282972; active means hit-call score of the fitted dose curve at least 0.9, where 1 is the maximum; inactive means score below 0.9). Conditions: HepG2 XBP1 cis-element reporter, Attagene multiplex; actives raise or lower the signal. The method, boiled down:
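Human hepatoma HepG2, cis-element reporter system, 24 h treatment; mRNA quantified by RT-PCR/CE fluorescence; fit relative to DMSO.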

Experiment [6] has as its target Bile acid receptor (Homo sapiens) (UniProt Q96RI1). Nature of the experiment: ATG_FXR_TRANS: Attagene TRANS-FACTORIAL HepG2 Assay for Farnesoid X Receptor (FXR) (AID 2282979).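 Further: hits raise reporter mRNA above DMSO so AC50 marks FXR activation.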 Conditions: HepG2 Attagene TRANS FXR-GAL4 reporter transcription. The method, boiled down:
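HepG2 cells were transiently transfected with GAL4-UAS reporters driven by chimeric NR-Gal4 proteins and dosed for 24 h. Reporter mRNA was quantified by RT-PCR, fluorescent labelling, HpaI digestion and capillary electrophoresis, with gain of signal scored versus DMSO.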

In experiment [7] the target is Oxysterols receptor LXR-alpha (Homo sapiens) (UniProt Q13133). Nature of the experiment: ATG_LXRa_TRANS: Attagene TRANS-FACTORIAL HepG2 Assay for human Liver X Receptor alpha (LXRa) (AID 2282980). Particulars: HepG2 Attagene TRANS reporter, LXRa transactivation. The method, boiled down: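 HepG2 cells transiently transfected with GAL4-UAS reporter units for chimeric NR-Gal4 proteins, exposed to chemicals for 24 h. Reporter mRNA quantified by RT-PCR and capillary electrophoresis; gain of signal fitted relative to DMSO.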
Sequence of Oxysterols receptor LXR-alpha (Homo sapiens) (Q13133 whole entry, looked up, the tested form may be a part): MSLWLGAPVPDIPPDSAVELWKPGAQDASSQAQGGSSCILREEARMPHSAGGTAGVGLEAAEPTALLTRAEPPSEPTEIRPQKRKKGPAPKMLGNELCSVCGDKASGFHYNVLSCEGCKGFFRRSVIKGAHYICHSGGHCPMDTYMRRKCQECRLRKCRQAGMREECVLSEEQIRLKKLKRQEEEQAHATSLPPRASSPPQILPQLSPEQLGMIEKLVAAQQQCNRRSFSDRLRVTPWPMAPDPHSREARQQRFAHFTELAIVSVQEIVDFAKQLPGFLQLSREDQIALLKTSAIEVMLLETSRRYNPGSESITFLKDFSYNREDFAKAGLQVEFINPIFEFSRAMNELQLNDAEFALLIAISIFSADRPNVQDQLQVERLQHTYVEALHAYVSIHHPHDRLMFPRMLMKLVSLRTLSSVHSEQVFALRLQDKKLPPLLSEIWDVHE

Experiment [8] deals with Oxysterols receptor LXR-beta (Homo sapiens) (UniProt P55055). Nature of the experiment: ATG_LXRb_TRANS: Attagene TRANS-FACTORIAL HepG2 Assay for human Liver X Receptor beta (LXRb) (AID 2282981). Conditions: HepG2 Attagene TRANS GAL4-LXRb reporter, mRNA. In outline: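 Multiplexed reporter assay, HepG2, 24 h dosing. Fluorescence of labelled RT-PCR products after capillary electrophoresis gives transcript level; positive fitting direction relative to DMSO.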
Sequence of Oxysterols receptor LXR-beta (Homo sapiens) (P55055 whole entry, looked up, the tested form may be a part): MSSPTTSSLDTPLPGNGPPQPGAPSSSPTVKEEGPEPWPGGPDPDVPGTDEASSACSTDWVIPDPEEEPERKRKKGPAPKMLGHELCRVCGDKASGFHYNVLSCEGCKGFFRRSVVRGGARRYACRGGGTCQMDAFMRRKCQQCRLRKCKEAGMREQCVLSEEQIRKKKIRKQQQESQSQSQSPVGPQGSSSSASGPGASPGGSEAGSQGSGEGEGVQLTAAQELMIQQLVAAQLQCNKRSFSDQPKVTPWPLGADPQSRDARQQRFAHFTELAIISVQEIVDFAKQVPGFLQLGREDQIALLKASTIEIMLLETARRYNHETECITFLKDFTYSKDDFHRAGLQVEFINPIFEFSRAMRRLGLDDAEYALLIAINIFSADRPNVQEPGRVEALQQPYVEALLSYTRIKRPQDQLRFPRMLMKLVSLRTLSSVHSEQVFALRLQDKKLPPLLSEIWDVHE

Experiment [9] concerns the target Hepatocyte nuclear factor 4-alpha (Homo sapiens) (UniProt P41235). Nature of the experiment: ATG_HNF4a_TRANS: Attagene TRANS-FACTORIAL HepG2 Assay for human Hepatocyte Nuclear Factor 4 alpha (HNF4a) (AID 2282982). Conditions: HepG2 HNF4a transactivation reporter, mRNA readout. In outline:
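Endpoint reflects transcriptional activation of a GAL4-UAS reporter by an HNF4a-GAL4 chimera in transfected HepG2 cells, 24 h post-dosing. Fluorescence from RT-PCR products separated by capillary electrophoresis; DMSO baseline.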

A short description of experiment [10]: ATG_M_06_TRANS: Attagene TRANS-FACTORIAL HepG2 Assay for M06 Transcription Factor (Internal Marker) (AID 2282983). Particulars: HepG2 Attagene TRANS M06 internal marker reporter. In outline:
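mRNA levels of a reporter transcript, quantified as FAM fluorescence on capillary electrophoresis, served as readout. HepG2 cells expressing exogenous GAL4-chimera reporter constructs were exposed for 24 h. Gain of signal over DMSO was evaluated.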

For experiment [11], the target named is Transcriptional activator Myb (Homo sapiens) (UniProt P10242). Put plainly: ATG_Myb_CIS: Attagene CIS-FACTORIAL HepG2 Assay for human Myeloblastosis (Myb) Proto-Oncogene Transcription Factor (AID 2282986; active means hit-call score of the fitted dose curve at least 0.9, where 1 is the maximum; inactive means score below 0.9). Conditions: HepG2 Attagene CIS-FACTORIAL Myb reporter transcription; actives raise or lower the signal. In outline:
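Transiently transfected HepG2 cells, treated 24 h. Reporter mRNA quantified by RT-PCR/capillary electrophoresis; bidirectional fit relative to DMSO.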

Experiment [12] deals with Nuclear respiratory factor 1 (Homo sapiens) (UniProt Q16656). Nature of the experiment: ATG_NRF1_CIS: Attagene CIS-FACTORIAL HepG2 Assay for human Nuclear Respiratory Factor 1 (NRF1) Orphan Gene (AID 2282987; active means hit-call score of the fitted dose curve at least 0.9, where 1 is the maximum; inactive means score below 0.9). Conditions: HepG2 NRF1 cis-element reporter, Attagene multiplex; actives raise or lower the signal. In outline: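 Cells (HepG2, transient MRTU transfection) are exposed to compound for 24 h, then RNA isolated and reporter mRNA amplified and fluorescently labelled. Fragments are separated by capillary electrophoresis; signal change is fitted bidirectionally relative to DMSO.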
Sequence of Nuclear respiratory factor 1 (Homo sapiens) (Q16656 whole entry, looked up, the tested form may be a part): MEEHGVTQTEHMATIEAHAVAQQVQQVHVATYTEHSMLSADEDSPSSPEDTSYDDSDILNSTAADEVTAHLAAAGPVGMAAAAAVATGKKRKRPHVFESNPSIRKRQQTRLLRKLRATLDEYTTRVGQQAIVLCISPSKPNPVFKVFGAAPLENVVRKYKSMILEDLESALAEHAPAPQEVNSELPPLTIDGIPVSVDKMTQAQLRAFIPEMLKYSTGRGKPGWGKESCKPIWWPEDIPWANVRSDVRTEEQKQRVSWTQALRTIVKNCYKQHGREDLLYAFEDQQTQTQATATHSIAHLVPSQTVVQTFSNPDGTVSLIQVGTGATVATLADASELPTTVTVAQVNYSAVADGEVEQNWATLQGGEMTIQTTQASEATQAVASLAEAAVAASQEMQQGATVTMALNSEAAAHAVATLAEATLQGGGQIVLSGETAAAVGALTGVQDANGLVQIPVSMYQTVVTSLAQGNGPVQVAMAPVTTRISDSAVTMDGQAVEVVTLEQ

The nature of experiment [13]: ATG_M_19_TRANS: Attagene TRANS-FACTORIAL HepG2 Assay for M19 Transcription Factor (Internal Marker) (AID 2282974). Conditions: HepG2 Attagene TRANS-FACTORIAL M19 internal marker reporter. In outline:
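Reporter mRNA induction was measured in transfected HepG2 cells 24 h after dosing. Endpoint fitted upward relative to DMSO and serves as a background control within the multiplexed TRANS panel.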

The nature of experiment [14]: ATG_GAL4_TRANS: Attagene TRANS-FACTORIAL HepG2 Assay for GAL4 (Internal Marker) (AID 2282976). Particulars: HepG2 Attagene TRANS GAL4 internal marker reporter. In outline: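 Background-control readout: GAL4-UAS reporter transcript in transiently transfected HepG2 cells after 24 h compound exposure. Measured by RT-PCR, 6-FAM primer extension, HpaI digest and capillary electrophoresis; gain-of-signal fit versus DMSO.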

Experiment [15] in a line: ATG_M_32_TRANS: Attagene TRANS-FACTORIAL HepG2 Assay for M32 Transcription Factor (Internal Marker) (AID 2282984). Conditions: HepG2 Attagene TRANS M32 internal marker reporter. In outline: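 Internal-marker readout from a multiplexed transcription reporter panel. HepG2 cells were transfected with GAL4-UAS reporter units, treated 24 hours, and reporter transcript levels determined by fluorescence after RT-PCR and capillary separation.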

Experiment [16] addresses Steroid hormone receptor ERR1 (Homo sapiens) (UniProt P11474). Put plainly: ATG_ERRa_TRANS: Attagene TRANS-FACTORIAL HepG2 Assay for human Estrogen-Related Receptor alpha (ERRa) (AID 2282971). Particulars: HepG2 Attagene TRANS reporter, ERRa transactivation. The method, boiled down:
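HepG2 cells transiently transfected with GAL4-UAS reporter units and chimeric NR-Gal4 constructs; after 24 hour compound incubation, reporter mRNA quantified by RT-PCR, fluorescent labelling and capillary electrophoresis, gain of signal versus DMSO.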

Experiment [17] has as its target Nuclear receptor subfamily 4 group A member 2 (Homo sapiens) (UniProt P43354). Nature of the experiment: ATG_NURR1_TRANS: Attagene TRANS-FACTORIAL HepG2 Assay for human Nuclear Receptor Related Protein 1 (NURR1) (AID 2282985). Conditions: HepG2 Attagene TRANS reporter, mRNA readout. In outline: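 Endpoint: reporter mRNA increase relative to DMSO. HepG2 cells transfected with reporter units, treated 24 h; RNA processed by RT-PCR, labelling, HpaI digestion and capillary electrophoresis.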

The target of experiment [18] is Estrogen-related receptor gamma (Homo sapiens) (UniProt P62508). Nature of the experiment: ATG_ERRg_TRANS: Attagene TRANS-FACTORIAL HepG2 Assay for human Estrogen-Related Receptor gamma (ERRg) (AID 2282977).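 Further: hits increase reporter signal over DMSO so potencies reflect activators.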 Particulars: HepG2 Attagene TRANS reporter, ERRg transactivation. In outline:
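Exogenous NR-Gal4 chimera activity measured as reporter transcript induction after 24 h in transiently transfected HepG2 cells. RNA reverse-transcribed, PCR-amplified, 6-FAM-labelled and resolved by capillary electrophoresis; increase over DMSO baseline.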

In experiment [19] the target is Glucocorticoid receptor (Homo sapiens) (UniProt P04150). Nature of the experiment: ATG_GR_TRANS: Attagene TRANS-FACTORIAL HepG2 Assay for human Glucocorticoid Receptor (GR) (AID 2282978).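 Further: activators score as hits since higher reporter transcript over DMSO is fitted.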 Particulars: HepG2 Attagene TRANS GR reporter, mRNA transcription. In outline:
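Reporter transcript levels, detected by fluorescence after RT-PCR and capillary electrophoresis, served as the endpoint. HepG2 cells bearing transfected GAL4-UAS reporters responsive to NR-GAL4 chimeras were incubated with compound 24 h; DMSO defined baseline.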

This is an account of results in PubChem BioAssay (EPA / NIEHS).

Inconclusive results are not listed. Activity calls are given as the source filed them. How the source made its calls, unless noted: active means hit-call score of the fitted dose curve at least 0.9, where 1 is the maximum; inconclusive means response in the unintended direction; inactive means score below 0.9.

Sequence of Transcriptional activator Myb (Homo sapiens) (P10242 whole entry, looked up): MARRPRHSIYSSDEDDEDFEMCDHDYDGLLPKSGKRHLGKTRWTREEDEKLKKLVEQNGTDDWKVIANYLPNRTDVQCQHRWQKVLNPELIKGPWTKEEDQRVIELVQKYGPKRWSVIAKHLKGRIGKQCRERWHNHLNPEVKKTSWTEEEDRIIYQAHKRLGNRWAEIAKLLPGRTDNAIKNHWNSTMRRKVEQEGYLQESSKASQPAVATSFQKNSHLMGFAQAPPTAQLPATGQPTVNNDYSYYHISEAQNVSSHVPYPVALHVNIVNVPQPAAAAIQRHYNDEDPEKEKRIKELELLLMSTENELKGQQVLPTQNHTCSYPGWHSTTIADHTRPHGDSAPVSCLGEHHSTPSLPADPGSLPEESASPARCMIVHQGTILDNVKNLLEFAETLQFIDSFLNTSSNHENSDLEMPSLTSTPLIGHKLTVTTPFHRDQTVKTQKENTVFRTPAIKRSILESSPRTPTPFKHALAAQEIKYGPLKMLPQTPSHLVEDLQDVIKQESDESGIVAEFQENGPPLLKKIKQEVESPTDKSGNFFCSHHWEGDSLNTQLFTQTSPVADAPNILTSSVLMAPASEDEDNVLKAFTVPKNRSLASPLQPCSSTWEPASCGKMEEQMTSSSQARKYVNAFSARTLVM
Sequence of Nuclear receptor subfamily 4 group A member 2 (Homo sapiens) (P43354 whole entry, looked up): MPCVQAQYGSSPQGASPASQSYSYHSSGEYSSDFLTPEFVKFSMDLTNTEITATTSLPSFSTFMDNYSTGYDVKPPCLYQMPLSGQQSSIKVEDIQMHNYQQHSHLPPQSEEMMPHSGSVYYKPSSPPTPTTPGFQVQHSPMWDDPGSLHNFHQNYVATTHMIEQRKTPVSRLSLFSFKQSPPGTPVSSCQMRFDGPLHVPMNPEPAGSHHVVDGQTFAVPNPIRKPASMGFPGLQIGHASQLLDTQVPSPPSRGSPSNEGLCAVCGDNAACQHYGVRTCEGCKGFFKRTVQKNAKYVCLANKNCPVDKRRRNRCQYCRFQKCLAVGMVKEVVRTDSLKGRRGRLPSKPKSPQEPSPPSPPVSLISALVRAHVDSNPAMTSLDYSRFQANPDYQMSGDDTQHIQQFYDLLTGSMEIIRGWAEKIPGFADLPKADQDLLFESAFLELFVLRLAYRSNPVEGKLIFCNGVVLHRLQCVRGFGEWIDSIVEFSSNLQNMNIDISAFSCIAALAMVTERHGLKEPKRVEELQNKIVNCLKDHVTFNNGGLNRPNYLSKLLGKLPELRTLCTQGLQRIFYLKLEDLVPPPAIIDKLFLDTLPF
Sequence of Bile acid receptor (Homo sapiens) (Q96RI1 whole entry, looked up, the tested form may be a part): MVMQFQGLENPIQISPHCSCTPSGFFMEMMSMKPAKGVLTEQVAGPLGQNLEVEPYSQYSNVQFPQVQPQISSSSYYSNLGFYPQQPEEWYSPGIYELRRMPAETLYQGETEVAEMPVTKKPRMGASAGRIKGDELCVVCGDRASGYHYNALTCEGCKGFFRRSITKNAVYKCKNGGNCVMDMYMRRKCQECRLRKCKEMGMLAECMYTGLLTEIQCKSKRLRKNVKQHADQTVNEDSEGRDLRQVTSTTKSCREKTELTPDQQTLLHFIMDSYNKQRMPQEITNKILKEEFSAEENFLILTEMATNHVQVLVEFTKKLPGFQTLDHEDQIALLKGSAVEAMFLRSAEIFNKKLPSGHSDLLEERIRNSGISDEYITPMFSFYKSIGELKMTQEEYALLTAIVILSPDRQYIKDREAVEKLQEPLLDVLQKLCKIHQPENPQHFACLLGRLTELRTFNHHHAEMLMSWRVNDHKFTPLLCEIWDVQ
Sequence of X-box-binding protein 1 (Homo sapiens) (P17861 whole entry, looked up): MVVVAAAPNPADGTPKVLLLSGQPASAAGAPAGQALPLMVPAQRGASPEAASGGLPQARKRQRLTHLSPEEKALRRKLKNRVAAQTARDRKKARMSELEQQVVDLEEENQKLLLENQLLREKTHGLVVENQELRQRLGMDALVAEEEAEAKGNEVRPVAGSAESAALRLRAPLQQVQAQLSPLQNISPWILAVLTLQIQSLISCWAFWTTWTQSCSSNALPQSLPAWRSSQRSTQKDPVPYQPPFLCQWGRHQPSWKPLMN
Sequence of Estrogen receptor (Homo sapiens) (P03372 whole entry, looked up, the tested form may be a part): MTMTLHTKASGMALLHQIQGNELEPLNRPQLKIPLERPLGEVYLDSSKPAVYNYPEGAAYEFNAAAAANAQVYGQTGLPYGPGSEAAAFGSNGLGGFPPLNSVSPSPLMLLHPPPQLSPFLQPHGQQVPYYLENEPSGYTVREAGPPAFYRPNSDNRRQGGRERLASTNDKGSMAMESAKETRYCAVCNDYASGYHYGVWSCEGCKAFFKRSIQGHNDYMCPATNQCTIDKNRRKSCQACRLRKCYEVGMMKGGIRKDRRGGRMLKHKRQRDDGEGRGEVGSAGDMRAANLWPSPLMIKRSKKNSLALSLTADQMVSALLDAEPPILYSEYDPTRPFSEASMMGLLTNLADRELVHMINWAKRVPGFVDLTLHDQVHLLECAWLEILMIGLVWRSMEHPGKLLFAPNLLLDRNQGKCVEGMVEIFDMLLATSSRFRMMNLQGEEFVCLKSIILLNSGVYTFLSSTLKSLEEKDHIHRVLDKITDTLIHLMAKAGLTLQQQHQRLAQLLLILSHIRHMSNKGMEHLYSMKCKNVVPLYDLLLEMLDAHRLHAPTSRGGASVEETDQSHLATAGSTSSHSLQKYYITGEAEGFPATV
Sequence of Hepatocyte nuclear factor 4-alpha (Homo sapiens) (P41235 whole entry, looked up, the tested form may be a part): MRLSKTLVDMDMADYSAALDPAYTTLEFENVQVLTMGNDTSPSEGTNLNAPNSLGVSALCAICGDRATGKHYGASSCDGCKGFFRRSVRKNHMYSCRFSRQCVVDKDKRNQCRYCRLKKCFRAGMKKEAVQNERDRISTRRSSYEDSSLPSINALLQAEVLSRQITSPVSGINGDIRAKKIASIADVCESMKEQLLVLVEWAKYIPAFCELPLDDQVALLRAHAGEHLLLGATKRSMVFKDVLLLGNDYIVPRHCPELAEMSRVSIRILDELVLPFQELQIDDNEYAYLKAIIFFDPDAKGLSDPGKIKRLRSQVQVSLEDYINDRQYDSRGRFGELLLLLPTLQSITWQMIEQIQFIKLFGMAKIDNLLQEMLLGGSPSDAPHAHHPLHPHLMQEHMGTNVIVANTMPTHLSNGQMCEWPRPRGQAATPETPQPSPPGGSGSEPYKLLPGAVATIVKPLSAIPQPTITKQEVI
Sequence of Steroid hormone receptor ERR1 (Homo sapiens) (P11474 whole entry, looked up, the tested form may be a part): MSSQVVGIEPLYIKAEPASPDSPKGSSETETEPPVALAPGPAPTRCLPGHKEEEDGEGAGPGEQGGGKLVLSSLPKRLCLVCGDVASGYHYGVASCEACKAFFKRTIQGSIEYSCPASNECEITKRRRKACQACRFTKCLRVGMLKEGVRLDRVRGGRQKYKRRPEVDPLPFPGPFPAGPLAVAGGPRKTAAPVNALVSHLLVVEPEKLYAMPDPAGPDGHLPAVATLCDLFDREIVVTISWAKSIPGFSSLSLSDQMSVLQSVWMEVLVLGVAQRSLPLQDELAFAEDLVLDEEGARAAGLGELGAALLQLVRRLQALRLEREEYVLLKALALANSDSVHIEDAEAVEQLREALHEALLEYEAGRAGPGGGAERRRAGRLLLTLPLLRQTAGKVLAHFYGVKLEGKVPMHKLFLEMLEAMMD

`Oc1ccc(Cl)cc1Cc1cc(Cl)ccc1O`: the outcome in experiment [1], in experiment [4], in [6], in experiment [7], in experiment [8] and in experiment [9] was inactive. The compound was classed as inactive in experiment [10], in experiment [11] and in experiment [12]. In addition, the AC50 in experiment [2] is 11.1 µM (active); in experiment [3] it was 7 µM (active); in experiment [5], 6.64 µM (active).
Take `CCCc1ccc(OC)cc1`: the call in [1], in experiment [2], in experiment [3], in [4], in experiment [5] and in [13] was inactive. Besides, the compound was called inactive in [14], in experiment [7], in experiment [9], in [15], in [11] and in experiment [12].
Turning to `O=S(=O)(O)c1cc(S(=O)(=O)O)c2ccc3c(S(=O)(=O)O)cc(S(=O)(=O)O)c4ccc1c2c43`, the compound was called inactive in experiment [1], in experiment [2], in [3], in [4], in [16] and in experiment [5]. For the same compound, the compound was called inactive in experiment [13], in experiment [6], in [7], in experiment [8], in experiment [9] and in experiment [10]. In addition, the compound was classed as inactive in experiment [15], in experiment [17], in [11] and in experiment [12].
For the compound `NC(=O)c1ccccc1O`, the compound was classed as inactive in [1], in experiment [2], in experiment [3], in experiment [4], in experiment [5] and in experiment [13]. Besides, the call in [6], in [8], in [9], in [10], in [11] and in experiment [12] was inactive.
In the case of `CCCCCCCCC(=O)OCC`, the outcome in experiment [1], in [2], in experiment [3], in experiment [4], in experiment [5] and in experiment [13] was inactive. Also, the compound was classed as inactive in [14], in experiment [18], in experiment [19], in experiment [9], in experiment [15] and in experiment [17]. In addition, the compound was classed as inactive in experiment [11] and in experiment [12].
As to `CC(CC=O)CCCC(C)(C)O` (stereo unspecified), the call in [1], in experiment [2], in [3], in experiment [4], in experiment [5] and in experiment [13] was inactive. Moreover, the compound was classed as inactive in experiment [18], in experiment [9], in [10], in experiment [15], in [17] and in [11]. In [12], the outcome was inactive.
Regarding `CC(C)(c1cc(Br)c(OCCO)c(Br)c1)c1cc(Br)c(OCCO)c(Br)c1`, the AC50 in experiment [1] is 27 µM (active); in experiment [3], 1.22 µM (active); in experiment [5], 30.1 µM (active); in experiment [17], 21.5 µM (active); in [12], 46.7 µM (active). Besides, the result in experiment [2], in [4], in experiment [13], in experiment [8], in [9] and in experiment [15] was inactive. The call in experiment [11] was inactive.
In the case of `CO[Si](OC)(OC)c1ccccc1`, the result in experiment [1], in [2], in experiment [3], in [4], in experiment [16] and in experiment [5] was inactive. Moreover, the outcome in experiment [13], in experiment [7], in experiment [9], in [10], in experiment [15] and in [11] was inactive. Besides, the outcome in [12] was inactive.
As for `CC[C@H]1OC(=O)[C@H](C)[C@@H](O[C@H]2C[C@@](C)(OC)[C@@H](O)[C@H](C)O2)[C@H](C)[C@@H](O[C@@H]2O[C@H](C)C[C@H](N(C)C)[C@H]2O)[C@](C)(O)C[C@@H](C)C(=NOCOCCOC)[C@H](C)[C@@H](O)[C@]1(C)O`, the outcome in experiment [1], in experiment [2], in experiment [3], in experiment [4], in experiment [5] and in experiment [13] was inactive. The compound was classed as inactive in [14], in experiment [6], in [8], in experiment [9], in experiment [17] and in [11].
